Only some compounds are listed: those with a hit (about 6.5% of all), similar ones and a draw of the others.
LASV entry inh: inhibitors of Lassa virus binding or cell entry; Lassa virus pseudotype entry inhibition, cell reporter; Potency, µM (doses to about 37.9 µM), for inactives: at the highest dose activity change, negative = inhibition, actives largely listed as inhibitors; 1.2% of 300,000 active; AID 540256; calls by dose curve; tested in HEK293 cells; also: potency is read from the fitted curve at half-maximal effect; nearly all actives have a fitted effect of over 50% in size
HCMV antiviral: inhibitors of human cytomegalovirus; HFF cells, HCMV-luciferase reporter, 72 h; stronger effect = lower value; activity change, negative = inhibition, % at 57.5 µM; 4.5% of 410,000 active; AID 1259415; in the data active = activity change below about -60%; inconclusive = no clear call, values can overlap the other calls; inactive = above about -39%
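Two-dose cell screen: HFF monolayers treated with compounds and infected with luciferase-expressing HCMV at 1 PFU/cell, 72 h at 37C, then lysed for luciferase measurement.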
Vaccinia mCherry: vaccinia inhibition (mCherry reporter). Vaccinia virus mCherry reporter infection, fluorescence. Potency, µM (series often up to 36.5 µM), without a hit: at the top dose activity change, negative = inhibition, most hits filed as inhibitors. 0.63% of 310,000 active; calls by dose curve; tested in A549 cells; also: potency is read from the fitted curve at half-maximal effect; nearly all actives have a fitted effect of over 35% in size
Marburg entry inh: inhibitors of Marburg virus binding or cell entry | AID 540276 | Marburg virus pseudotyped entry inhibition, cell reporter | 1.8% of 300,000 active | Potency, µM (doses to about 37.8 µM), for the others: at the highest dose activity change, negative = inhibition, most hits filed as inhibitors; calls by dose curve; tested in HEK293 cells; also: potency is read from the fitted curve at half-maximal effect
Vaccinia Venus: inhibitors of vaccinia virus (Venus reporter) | Vaccinia virus Venus reporter expression, fluorescence | Potency, µM (highest dose often 36.5 µM), inactives show at the top dose activity change, negative = inhibition, actives largely listed as inhibitors | 0.46% of 330,000 active | AID 720580; calls by dose curve; tested in A549 cells; also: potency is read from the fitted curve at half-maximal effect; nearly all actives have a fitted effect of over 30% in size
FMDV inh: foot and mouth disease virus antiviral activity | 1.2% of 410,000 active | Potency, µM (doses to about 57.9 µM), inactives show top-dose activity change, negative = inhibition, most hits filed as inhibitors | AID 1159524 | FMDV antiviral cell-based qHTS; calls by dose curve; tested in HEK293T cells; also: read-out not given here; potency is read from the fitted curve at half-maximal effect; nearly all actives have a fitted effect of over 45% in size
* marks the source's active call; other numbers are inactive results; i = inactive; ? = inconclusive; nt = no result shown; ! = not active in a repeat; [ ] = dose if it differs, or a comment. % is scaled to controls: 0 for no effect and ±100 for the full control effect.

SMILES	LASV entry inh	HCMV antiviral	Vaccinia mCherry	Marburg entry inh	Vaccinia Venus	FMDV inh
Cc1c(/C=N/Nc2nc3ccccc3[nH]2)c2ccccc2n1C	?	-96.0*	i	?	-28.0%	?
CCc1ccc(NC(=O)CSc2nc3ccccc3c(=O)n2CCNC(C)=O)cc1	-1.1%[46.1 µM]	-15.5	-2.7%	nt	-2.8%	-25.0%
COc1cccc(OC)c1OCCNCC1COc2ccccc2O1 (stereo not drawn)	-5.9%	-1.8	-6.8%	12.6µM*!	-9.6%	-28.1%
C=C1C(=O)O[C@@H]2C[C@@H](C)[C@@H]3C4OC4C(=O)[C@@]3(C)[C@@H](O)[C@H]12 (stereo partly drawn)	nt	-79.3*	?	nt	14.1µM*	?
Cc1ccccc1Nc1c(-c2c[nH]c3ccccc23)nc2cccc(C)n12	-2.8%[46.1 µM]	40.2	-7.1%	?	2.8%	9.2%
O=C(/C=C/c1ccc([N+](=O)[O-])s1)N1CCN(c2ccccc2)CC1	nt	-70.5*	nt	nt	nt	-24.1%
Cc1cccc([C@@H]2CN(C)CCc3c2cc(O)c(O)c3Cl)c1	nt	nt	nt	?	nt	-13.8%
Cc1nc2sc(C(c3cccs3)N3CCOCC3)c(O)n2n1 (stereo not drawn)	1.2%	15.4	-12.3%	-26.2%	5.8%	0.2%
CCCC(O)(c1ccc(Cl)cc1)C(CN1CCOCC1)c1ccccc1 (stereo not drawn)	nt	-28.3	-4.2%	nt	-17.7%	-27.2%
COc1cccc(C(C)(O)c2nc(-c3cccc(C(=O)O)c3)cs2)c1 (stereo not drawn)	nt	2.8	-12.4%	nt	3.1%	18.1%
Cc1cccc(CN2CCN(C3CN(CCc4ccccc4)S(=O)(=O)C3)CC2)c1 (stereo not drawn)	?	-62.9*	10.7%	nt	0.9%	-9.9%
CC(=O)c1ccc(-c2ccc(C(=O)N(C)Cc3nc4ccccc4c(=O)[nH]3)o2)cc1	nt	-30.4	nt	nt	nt	22.4µM*
CN1CCN(c2ccc(NC(=O)c3ccco3)cc2Cl)CC1	nt	115.1	nt	nt	nt	20.9%
O=C(NCc1ccc2[nH]c3c(c2c1)CCCC3)c1ccc(S(=O)(=O)N2CCCCC2)cc1	-17.8%	-77.9*	-25.1%	-20.8%	-29.3%	?
O=C(c1cc(COc2c(F)cccc2F)on1)N1CCC(c2ccncc2)CC1	-7.5%	-83.8*	-21.5%	?	-4.4%	-3.6%
COc1cc(=O)n2c(c1C(=O)NCc1ccsc1)CCN(Cc1nc3ccccc3[nH]1)CC2	nt	nt	-8.8%	nt	-15.1%	-4.0%
COc1ccc(C2=Nn3c(nnc3-c3ccccc3F)SC2)cc1OC1CCCC1	nt	-74.5*	nt	nt	nt	-38.7%
CCc1nnc(N2CCN(c3ncnc4c3oc3ccccc34)CC2)s1	4.4%	?	-12.3%	0.0%	-6.3%	22.4µM*
CCCCS(=N)(=O)CC[C@H](N)C(=O)O (stereo partly drawn)	1.7%	nt	nt	-23.7%	nt	nt
CCCC12CN3CC(C)(CN(C1)C3c1ccc(OCc3ccccc3)cc1)C2=O (stereo not drawn)	-16.6%[46.1 µM]	-1.9	-6.6%	14.4%[46.1 µM]	-12.7%	-29.7%
COc1ccc(NC(=O)N2CCCc3ccccc32)c(OC)c1	?	-16.7	?	14.4%[46.1 µM]	-13.8%	-0.7%
Cc1cc(C)nc(NC(=S)NC(=O)c2ccccc2F)n1	9.4%	14.2	i	0.2%[46.1 µM]	4.3%	19.1%
O=C(NCCN1CCC2(CC1)C(=O)NCN2c1cccc(F)c1)c1ccc2ccccc2c1	nt	-101.4*	5.8%	nt	-5.5%	-28.7%
COc1ccc(C)cc1S(=O)(=O)N1CCN(C(=O)c2ncoc2-c2ccc(F)cc2)CC1	0.9%	-4.7	-0.4%	2.5%[46.1 µM]	-11.8%	?
CCOCCCNC(=O)NC(CCC(C)C)c1c(-n2cccc2)sc2c1CCN(C)C2 (stereo not drawn)	17.9%[46.1 µM]	81.1	-12.6%	nt	-10.8%	11.3%
SMILES	LASV entry inh	HCMV antiviral	Vaccinia mCherry	Marburg entry inh	Vaccinia Venus	FMDV inh
C(=C\c1ccccc1)/CN1CCN(C(c2ccccc2)c2nnnn2Cc2ccccc2)CC1 (stereo not drawn)	nt	6.8	13.2%	nt	-10.8%	-7.8%
CC(C)c1ccc(NC(=O)c2cc([N+](=O)[O-])ccc2N2CCOCC2)cc1	nt	?	nt	nt	nt	-24.6%
Cc1[nH]n(-c2ccccc2)c(=O)c1C=Nc1cccc2cccnc12	?	-63.0*	12.6µM*	8.91µM*	?	-23.0%
O=C(CCCn1c(=O)c2ccccc2n(CC(=O)Nc2cccc(Cl)c2)c1=O)NCc1ccc2c(c1)OCO2	-1.1%[46.1 µM]	?	-7.1%	-25.2%[46.1 µM]	0.6%	-8.0%
COc1ccc(-c2nc3cnc(N4CCNCC4)nc3n(CCC#N)c2=O)cc1	nt	nt	nt	nt	nt	-5.3%
CCc1cccc(CC)c1NC(=O)c1cccc(NC(=O)c2ccccc2)c1	21.3%	-67.4*	nt	?	nt	0.0%
COc1ccccc1NC(=O)c1c(N=Cc2c(O)ccc3ccccc23)cnn1C	?	-89.2*	?	?	-25.6%	?
COc1ccc(Cc2noc(CN3CCN(c4ccc(Cl)cn4)CC3)n2)cc1OC	?	-32.4	-16.2%	?	?	12.6µM*
O=C(NCCO)c1cn(C2CCCN(Cc3cccc(C(F)(F)F)c3)C2)nn1 (stereo not drawn)	nt	nt	-2.3%	nt	13.8%	-13.6%
CCN1C(=O)Cc2cc(S(=O)(=O)N3CCOCC3)ccc21	2.3%	41.5	i	12.3%[46.1 µM]	0.5%	-23.9%
Cc1cccc(-c2noc(-c3cccnc3NCc3ccco3)n2)c1	-0.2%[46.1 µM]	1.3	-13.9%	-15.6%[46.1 µM]	-3.0%	31.3%
COc1cc2nc(CC(O)c3nc4cc(OC)c(OC)cc4[nH]3)[nH]c2cc1OC (stereo not drawn)	nt	nt	-3.2%	nt	-21.8%	nt
NC(=S)c1ccc[n+]([C@@H]2O[C@@H](COP(=O)([O-])OP(=O)(O)OC[C@H]3O[C@@H](n4cnc5c(N)ncnc54)[C@H](OP(=O)(O)O)[C@H]3O)C(O)C2O)c1 (stereo partly drawn)	nt	nt	nt	-7.6%	nt	nt
Cc1ccc2nc(SC(Cc3cc(Cl)ccc3Cl)C(=O)O)[nH]c2c1 (stereo not drawn)	-6.3%[46.1 µM]	33.0	-2.2%[7.34 µM]	nt	-7.9%[7.34 µM]	-10.6%
OC(c1cc(-c2ccc(Cl)cc2)nc2ccccc12)C1CCCCN1 (stereo not drawn)	nt	4.1	?	nt	14.1µM*	?
CCOC(=O)CC1(CCc2ccccc2)Oc2ccccc2N1S(=O)(=O)c1ccc(C)cc1 (stereo not drawn)	nt	?	-27.1%	nt	0.0%	0.0%
Cc1c(Cc2ccc3c(c2)OCO3)sc(NC(=O)C2CC2)c1C(N)=O	8.91µM*	0.0	?	6.8%[46.1 µM]	?	?
COc1ccc(C(=O)C[n+]2ccccc2C)cc1	12.8%	-37.5	-14.8%	?	-11.1%	4.8%
O=C(CSc1n[nH]c(-c2ccccc2Cl)n1)N1CCN(c2ccccc2)CC1	-4.4%[46.1 µM]	36.7	-7.2%	nt	-2.8%	35.5µM*
O=C(CCc1ccccc1)N(Cc1cccnc1)c1nc2c(F)cc(F)cc2s1	?	?	-14.0%	nt	-12.8%	0.0%

Source: PubChem BioAssay (National Center for Advancing Translational Sciences (NCATS))
